High-throughput results: PubChem, Broad Institute
PAX8 reporter – inhibitors of PAX8 transcriptional activity in RMG-I cells. 360,000 tested, 1.2% active. AID 652154. inhibition, % at 12.6 µM. RMG-I TPO-luciferase reporter, SteadyGlo, 24 h;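 active means mean replicate inhibition at least 60% with every replicate also reaching 60%; inconclusive means only one of the two criteria is met; inactive means mean below 60% and not all replicates reaching 60%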;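 further: luciferase light reporting Pax8 driven TPO promoter activity; plate controls were median of neutral control wells for no effect and mitoxantrone controls for full effect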
TRPM1 prom inh – MITF TRPM1 promoter inhibition in SK-MEL-5 cells. inhibition, % at 12.5 µM. 330,000 tested, 0.83% active. AID 488899. SK-MEL-5 TRPM1 promoter luciferase, 24 h;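 active means mean inhibition across replicates of 60% or more, whatever share of single replicates reaches that level; inconclusive means some that reach 60%, reason not given; inactive means mean inhibition across replicates below 60%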
Shn3 3UTR inh – reduces Shn3 3'UTR luciferase signal in osteoblasts. 360,000 tested, 0.52% active. inhibition, % at 12.5 µM. Clone20 osteoblast Shn3 3'UTR firefly luciferase, 24 h;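 active means mean inhibition of at least 75% with every replicate also reaching 75%; inconclusive means mean inhibition at least 75% but some replicate below; inactive means mean inhibition below 75%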;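 further: 0% = median of neutral control wells and 100% = pilot-screen positive control compound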
LGR2 antag – inhibitors of bursicon-induced Drosophila LGR2 receptor cAMP signaling; AID 720647; 380,000 tested, 0.35% active; HEK293 LGR2, CRE-luciferase, bursicon-stimulated, 4 h; inhibition, % at 9.99 µM;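 active means drop in luminescence signal, shown as inhibition above about 50% in the replicate tests, limit read from the data, passing the limit was not always enough; inconclusive means probably only some replicates passing the limit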;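 further: agonist challenge used bursicon conditioned medium at about half maximal strength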
EWS-Fli block – inhibitors of EWS/Fli oncoprotein transcriptional activity; AID 651661; 350,000 tested, 0.67% active; A673 NR0B1-luciferase reporter, viability-normalised; inhibition, % at 12.6 µM;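 active means mean inhibition of at least 50% after viability correction, with every replicate also passing that limit; inconclusive means mean reaches 50% but only one of two replicates passes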;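 further: firefly luciferase signal divided by Alamar Blue viability fluorescence both relative to DMSO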
LMP1 NFkB inh – reduces LMP1-driven NF-kappaB luciferase signal; 350,000 tested, 0.69% active; LMP1-induced NF-kappaB luciferase reporter cells, luminescence; inhibition, % at 12.5 µM; in the data active means inhibition above about 41%; inconclusive means no clear call, values can overlap the other calls;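 further: 0% = neutral control wells and 100% = reference inhibitor control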
* = called active by the depositor; ? = inconclusive; · = not tested or not shown; ! = repeats disagree. A selection: hits, their analogues and other compounds. The true share with any hit is near 2.2%.

SMILES | PAX8 reporter | TRPM1 prom inh | Shn3 3UTR inh | LGR2 antag | EWS-Fli block | LMP1 NFkB inh
COc1ccc2c3c([nH]c2c1)[C@@H](CO)N(C(=O)Nc1cccc(F)c1)CC31CN(S(=O)(=O)c2cccc(C)c2)C1 | · | · | · | 8 | 14 | ·
Cc1ccc2cc(C#N)c(N3CCCN(C(=S)NCCCN(C)C)CC3)nc2c1 | 8 | -10 | 13 | 9 | -3 | 1
C[C@H](CO)N1C[C@H](C)[C@@H](CN(C)Cc2ccc(Oc3ccccc3)cc2)Oc2ccc(NC(=O)Cn3cnnn3)cc2CC1=O | -12 | · | · | 12 | 3 | ·
CCCCN=C(Nc1ccc(Cl)cc1)c1cccnc1 | 3 | -3 | -4 | · | · | -2
COC(=O)c1ccc(CSc2nc3ccccc3[nH]2)o1 | -32 | -23 | -16 | · | · | -12
O=[N+]([O-])CC(c1ccc(F)cc1)c1c[nH]c2ccccc12 (configuration not stated) | 43 | 17 | -7 | 22 | 55* | 3
COc1ccccc1NCC(O)COc1ccc(C(C)(C)C)cc1 (configuration not stated) | 4 | -23 | 52 | 0 | 8 | 2
C[C@@H]1CCCCO[C@@H](CN(C)C(=O)C2CCCCC2)[C@@H](C)CN([C@H](C)CO)C(=O)c2cc(NC(=O)Nc3ccc(F)cc3)ccc2O1 | 2 | · | · | -2 | 2 | ·
CN(C)C(=O)C[C@H]1CC[C@@H](NC(=O)C2CCOCC2)[C@@H](CO)O1 | 8 | · | · | -5 | -1 | ·
O=C(Nc1cccc(F)c1)C1CC(=O)N(c2ccc(Br)cc2)C1 (configuration not stated) | · | 2 | -1 | · | · | -8
O=C1C(Cl)=C(Nc2ccc3cn[nH]c3c2)C(=O)c2ccccc21 | 81* | 106* | 96* | -29 | 46 | 12
CN(CCC#N)C(=S)Nc1ccc(F)cc1 | 5 | 6 | 6 | 11 | 0 | 57*
CCN1[C@@H]2Cn3c(ccc(C4=CCCCC4)c3=O)[C@H]1[C@@H](C(=O)NCCc1ccncc1)[C@@H]2CO | · | · | · | 6 | -3 | ·
Nc1c(N2CCCC2)cc(Cl)c2nonc12 | · | 74* | -15 | · | · | 3
O=C(C[C@H]1CC[C@@H]2[C@H](COC[C@@H](O)CN2Cc2ccc(F)cc2)O1)NCc1ccccc1Cl | 92* | · | · | 3 | 10 | ·
CN(C[C@H](c1ccccc1)N(C[C@H](Cc1ccccc1)N(CCc1ccccc1)N=O)N=O)N=O | 45 | -8 | 16 | 13 | 14 | 5
C[C@@H]1CCCCO[C@H](CN(C)S(=O)(=O)c2ccc(F)cc2)[C@@H](C)CN([C@@H](C)CO)C(=O)c2cc(NC(=O)Nc3ccc(F)cc3)ccc2O1 | 62* | · | · | 5 | 5 | ·
Cc1cccc(Nc2nc(N)nc(CCl)n2)c1C | 125* | · | -11 | · | ? | ·
CCCC(=O)NC(c1ccccc1)c1ccc2cccnc2c1O (configuration not stated) | 79* | 65* | 93* | · | 27 | 40
CNC(=O)c1[nH]cnc1C(=O)N[C@@H](CCCCNC(=O)OC(C)(C)C)C(=O)OC(C)(C)C | -17 | -17 | -24 | 2 | -5 | 44*
CC(=O)/C(=C/c1ccccc1)C(=O)Nc1ccccc1C | 18 | 44 | 2 | 17 | 3 | 4
Brc1ccccc1CN1CCN(Cc2c[nH]c3ccccc23)CC1 | 63* | · | · | 4 | 45 | ·
O=C(NCc1ccccc1)c1c(Cl)nc(Cl)c(Cl)c1Cl | 24 | 77* | -4 | 17 | 38 | 81*
COc1ccc([Si](C)(C)[C@@H]2[C@@H](CCO)O[C@]3(C(=O)N(c4ccccc4)c4ccccc43)[C@H]2C)cc1 | 93* | · | · | · | 21 | ·
COc1coc(C(O)CN)cc1=O (configuration not stated) | -16 | 20 | -5 | -21 | -3 | -21
SMILES | PAX8 reporter | TRPM1 prom inh | Shn3 3UTR inh | LGR2 antag | EWS-Fli block | LMP1 NFkB inh
C[C@@H]1CCCCO[C@@H](CN(C)S(=O)(=O)c2ccc(Cl)cc2)[C@H](C)CN([C@H](C)CO)C(=O)c2cc(N(C)C)ccc2O1 | 33 | · | · | -8 | -5 | ·
COCCNC(=O)/C(C#N)=C/c1cccc(/C=C(\C#N)C(=O)NCCOC)c1 | 13 | 65* | 9 | -1 | 16 | 16
C[C@H]1CN([C@@H](C)CO)C(=O)c2cccc(NC(=O)NC3CCCCC3)c2O[C@H]1CN(C)S(=O)(=O)c1ccc(Cl)cc1 | 72* | · | · | 14 | 24 | ·
C[C@H]1CN([C@@H](C)CO)C(=O)c2c(c3ccccc3n2C)-c2ccccc2CO[C@H]1CN(C)S(=O)(=O)c1ccc([N+](=O)[O-])cc1 | 91* | · | · | -1 | 8 | ·
NCCCNc1nc(N)c([N+](=O)[O-])c(NC2CCCCC2)n1 | 78* | 74* | 75 | 54* | 30 | -12
CN(C[C@H](Cc1ccccc1)N(C[C@H](c1ccccc1)N(CCc1ccccc1)N=O)N=O)N=O | 18 | 1 | 87* | 5 | 4 | 1
CCC1CCCCN1S(=O)(=O)c1ccc(NC(=O)c2nc(S(C)(=O)=O)ncc2Cl)cc1 (configuration not stated) | 104* | 104* | 96* | 3 | 69* | 4
Cn1nnnc1Sc1ncnc2scc(-c3ccc(C(F)(F)F)cc3)c12 | 77* | 82* | 66 | 93* | 35 | -4
COc1ccc(NC(=O)N(C)C[C@H]2OCCCC[C@H](C)Oc3ccc(NC(=O)NC4CCCCC4)cc3C(=O)N([C@@H](C)CO)C[C@H]2C)cc1 | -10 | · | · | 9 | 1 | ·
CCOc1ccc(S(=O)(=O)NCc2ccccn2)cc1NC(=O)c1ccccc1 | 13 | 37 | 20 | -7 | 58* | 8
O=C(CN1CC(c2ccccc2)CC1=O)N/N=C/c1cc(Br)ccc1O (configuration not stated) | 21 | 10 | 88* | 13 | 14 | 1
COc1ccc2c3c([nH]c2c1)[C@H](CO)N(Cc1ccncc1)CC31CCN(Cc2ccc(-c3ccccn3)cc2)CC1 | · | · | · | 9 | -8 | ·
COc1ccccc1CNC(=O)C[C@@H]1C[C@@H]2c3cc(NC(=O)NC4CCCC4)ccc3O[C@@H]2[C@@H](CO)O1 | 11 | · | · | 2 | -3 | ·
CC12CCC(C)(c3nc4ccccc4nc31)C2(C)C | 29 | -4 | -9 | · | 15 | 2
O=C1N=C(N2CCN(c3cccc4ccccc34)CC2)S/C1=C/c1cccs1 | · | -8 | 9 | · | · | 78*
OC[C@H]1OC(O)[C@H](O)[C@@H](O)[C@H]1O (some centres not stated) | -5 | -5 | -1 | -4 | -7 | 56*
O=C(c1ccc(CS(=O)Cc2ccc(Cl)cc2)o1)N1CCN(c2cccc(Cl)c2)CC1 (configuration not stated) | 25 | 3 | 14 | 13 | -18 | 11
